Assay results: PubChem BioAssay AID624260 (Broad Institute, 2012)
Screen size: about 44,000 compounds; about 30 (0.07%) were called active. Another 1% or so got no clear call; they are omitted. Rule as the data show it: active = inhibition above about 54% (passing the limit was not always enough); inconclusive = no clear call, values can overlap the other calls. This excerpt belongs to a sample that is enriched for actives.

biological target: Histone-lysine N-methyltransferase NSD2 (Homo sapiens) (UniProt O96028); assay: inhibitors of human NSD2, primary screen, biochemical, plate reader, single point (AID 624260); details: NSD2-SET H3K36me1 DELFIA fluorescence, at 12.5 µM, stronger effect = higher value;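 also: inhibitors reduce the monomethyl H3K36 fluorescence signal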
Sequence (O96028 whole entry, looked up): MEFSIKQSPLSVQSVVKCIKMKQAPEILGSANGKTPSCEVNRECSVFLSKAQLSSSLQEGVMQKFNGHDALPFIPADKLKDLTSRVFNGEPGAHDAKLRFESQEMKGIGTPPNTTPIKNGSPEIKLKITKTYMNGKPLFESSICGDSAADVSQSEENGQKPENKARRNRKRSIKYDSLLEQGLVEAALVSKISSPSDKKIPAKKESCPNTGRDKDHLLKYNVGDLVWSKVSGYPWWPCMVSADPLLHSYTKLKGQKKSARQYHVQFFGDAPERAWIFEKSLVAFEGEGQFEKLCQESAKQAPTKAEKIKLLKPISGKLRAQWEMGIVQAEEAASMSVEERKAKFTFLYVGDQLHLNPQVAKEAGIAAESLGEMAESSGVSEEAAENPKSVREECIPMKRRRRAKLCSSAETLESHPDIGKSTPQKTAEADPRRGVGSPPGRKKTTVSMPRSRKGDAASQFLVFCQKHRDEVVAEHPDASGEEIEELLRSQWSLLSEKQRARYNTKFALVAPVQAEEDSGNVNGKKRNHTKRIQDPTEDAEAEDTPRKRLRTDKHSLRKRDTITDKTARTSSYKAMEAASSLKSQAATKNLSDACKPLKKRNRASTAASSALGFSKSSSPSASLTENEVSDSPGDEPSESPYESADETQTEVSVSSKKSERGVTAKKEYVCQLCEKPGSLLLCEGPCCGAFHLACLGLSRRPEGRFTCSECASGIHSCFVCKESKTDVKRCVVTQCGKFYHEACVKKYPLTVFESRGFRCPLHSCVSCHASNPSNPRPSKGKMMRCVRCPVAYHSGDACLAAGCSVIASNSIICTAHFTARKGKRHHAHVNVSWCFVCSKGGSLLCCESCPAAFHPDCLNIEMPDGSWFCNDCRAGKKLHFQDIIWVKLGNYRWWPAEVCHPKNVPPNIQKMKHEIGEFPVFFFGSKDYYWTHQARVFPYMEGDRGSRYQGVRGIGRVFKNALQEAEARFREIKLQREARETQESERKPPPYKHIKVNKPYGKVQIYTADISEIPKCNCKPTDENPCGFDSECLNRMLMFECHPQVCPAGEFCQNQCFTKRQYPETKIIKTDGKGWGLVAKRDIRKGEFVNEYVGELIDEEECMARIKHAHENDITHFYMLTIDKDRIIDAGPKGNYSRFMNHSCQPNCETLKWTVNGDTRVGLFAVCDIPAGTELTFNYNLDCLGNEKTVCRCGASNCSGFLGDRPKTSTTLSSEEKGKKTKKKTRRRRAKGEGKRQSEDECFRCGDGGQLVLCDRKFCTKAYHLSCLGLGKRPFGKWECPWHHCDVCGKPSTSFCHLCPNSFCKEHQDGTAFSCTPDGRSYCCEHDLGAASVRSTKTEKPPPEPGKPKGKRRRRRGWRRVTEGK

inhibition, inactive:
CCC(=O)N(C)C[C@H]1Oc2cc(/C=C/c3ccccc3)ccc2S(=O)(=O)N([C@H](C)CO)C[C@@H]1C 2.05%
C[C@H](CO)N1C[C@H](C)[C@H](CN(C)Cc2ccccc2)OCCCC[C@H](C)Oc2ccc(NC(=O)c3ccccc3)cc2C1=O 8.82%
C[C@@H]1CN([C@@H](C)CO)C(=O)Cc2cc(NC(=O)Nc3ccc(C(F)(F)F)cc3)ccc2O[C@H]1CN(C)C(=O)Nc1ccc(F)cc1 -13.8%
COc1cccc(S(=O)(=O)N[C@H]2CC[C@H](CC(=O)NC3CCC3)O[C@H]2CO)c1 8.91%
C/C=C/c1ccc2c(c1)O[C@H](CN(C)C(=O)Nc1ccccc1)[C@H](C)CN([C@@H](C)CO)S2(=O)=O -4.94%
Cc1ccc(-c2ccc3c(c2)O[C@H](CN(C)C(=O)Nc2ccccc2)[C@@H](C)CN([C@@H](C)CO)S3(=O)=O)cc1 -6.18%
COc1cccc(S(=O)(=O)N(C)C[C@H]2Oc3cc(C#CCN(C)C)ccc3S(=O)(=O)N([C@H](C)CO)C[C@H]2C)c1 1.49%
C[C@@H]1CN([C@H](C)CO)S(=O)(=O)c2ccc(Br)cc2O[C@@H]1CN(C)Cc1cncnc1 1.53%
CCC(=O)N(C)C[C@@H]1Oc2cc(C#CCOC)ccc2S(=O)(=O)N([C@@H](C)CO)C[C@@H]1C 4.65%
COc1cccc(CNC(=O)C[C@H]2CC[C@@H](NC(=O)C3CCC3)[C@@H](CO)O2)c1 2.46%
C[C@@H](O)C#Cc1ccc2c(c1)O[C@@H](CN(C)Cc1cccnc1)[C@@H](C)CN([C@@H](C)CO)S2(=O)=O 3.08%
COc1ccc(C#Cc2cnc3c(c2)C(=O)N([C@H](C)CO)C[C@H](C)[C@H](CN(C)C(=O)CC2CC2)O3)cc1 -0.614%
CN(C)CC(=O)Nc1ccc2c(c1)[C@H]1C[C@@H](CC(=O)NCc3ccc(-c4ccccc4)cc3)O[C@H](CO)[C@H]1O2 3.66%
C[C@@H]1CN([C@H](C)CO)C(=O)c2cc(C#CCN(C)C)cnc2O[C@@H]1CN(C)C(=O)Cc1cccnc1 -1.47%
CC(=O)N(C)C[C@H]1Oc2ncc(C#Cc3ccc(F)cc3)cc2C(=O)N([C@H](C)CO)C[C@@H]1C 3.93%
C[C@H]1CN([C@@H](C)CO)S(=O)(=O)c2ccc(-c3cccc(C#N)c3)cc2O[C@H]1CN(C)CC1CC1 18.1%
C[C@@H]1CN([C@@H](C)CO)C(=O)c2cc(C#Cc3ccncc3)cnc2O[C@@H]1CN(C)C(=O)CN(C)C 3.43%
CC(=O)N(C)C[C@@H]1Oc2cc(-c3cccnc3)ccc2S(=O)(=O)N([C@@H](C)CO)C[C@H]1C -5.41%
Cc1noc(C)c1NC(=O)Nc1ccc2c(c1)CC(=O)N([C@@H](C)CO)C[C@@H](C)[C@H](CN(C)Cc1ccc(Oc3ccccc3)cc1)O2 -7.73%
C[C@@H]1CN([C@@H](C)CO)C(=O)c2cc(-c3ccncc3)cnc2O[C@@H]1CN(C)C(=O)C1CCCCC1 1.45%
CC(C)CC#Cc1cnc2c(c1)C(=O)N([C@@H](C)CO)C[C@@H](C)[C@@H](CN(C)C(=O)c1cccnc1)O2 -0.174%
C[C@@H]1CN([C@@H](C)CO)C(=O)Cc2cc(NS(=O)(=O)c3ccc(Cl)cc3)ccc2O[C@H]1CN(C)C(=O)Nc1cccc2ccccc12 -4.23%
Cc1ccc(-c2ccc3c(c2)O[C@H](CN(C)C(=O)Nc2ccc(C(F)(F)F)cc2)[C@@H](C)CN([C@H](C)CO)S3(=O)=O)cc1 -7.32%
C[C@H](CO)N1C[C@H](C)[C@@H](CN(C)C(=O)C2CC2)Oc2cc(-c3cccc(C#N)c3)ccc2S1(=O)=O -3.58%
COc1ccc(S(=O)(=O)Nc2ccc3c(c2)C(=O)N([C@@H](C)CO)C[C@H](C)[C@@H](CN(C)S(=O)(=O)c2ccc(C)cc2)OCCCC[C@@H](C)O3)cc1 -8.56%
CC(C)NC(=O)N(C)C[C@H]1Oc2ncc(-c3ccc(C(=O)N(C)C)cc3)cc2C(=O)N([C@H](C)CO)C[C@H]1C 1.31%
Cc1ccccc1S(=O)(=O)N(C)C[C@@H]1OCc2ccccc2-c2c(n(C)c3ccccc23)C(=O)N([C@H](C)CO)C[C@H]1C -9.38%
C[C@@H]1CN([C@H](C)CO)S(=O)(=O)c2ccc(-c3ccncc3)cc2O[C@H]1CN(C)S(=O)(=O)c1ccccc1F -2.69%
C[C@@H]1CN([C@@H](C)CO)C(=O)Cc2cc(NS(C)(=O)=O)ccc2O[C@H]1CN(C)S(=O)(=O)c1ccc(F)cc1 5.39%
C/C=C/c1ccc2c(c1)O[C@H](CN(C)C(=O)CN(C)C)[C@H](C)CN([C@@H](C)CO)S2(=O)=O 1.3%
CC(=O)N(C)C[C@H]1Oc2ncc(C#CC3(O)CCCC3)cc2C(=O)N([C@@H](C)CO)C[C@@H]1C 4.16%
C[C@H](CO)N1C[C@H](C)[C@@H](CN(C)Cc2ccccc2)OCCCC[C@H](C)Oc2ccc(NC(=O)Cc3ccccc3)cc2C1=O -3.29%
Cc1ccc(S(=O)(=O)N(C)C[C@@H]2Oc3ccc(NC(=O)C4CCCCC4)cc3CC(=O)N([C@@H](C)CO)C[C@H]2C)cc1 -6.23%
O=C(C[C@@H]1C[C@@H]2c3cc(NC(=O)c4ccc5c(c4)OCO5)ccc3O[C@@H]2[C@@H](CO)O1)NCC1CC1 0.538%
C/C=C/c1cnc2c(c1)C(=O)N([C@@H](C)CO)C[C@@H](C)[C@H](CN(C)Cc1ccccc1)O2 1.34%
C[C@H](CO)N1C[C@H](C)[C@H](CN(C)Cc2ccncc2)Oc2cc(-c3cncnc3)ccc2S1(=O)=O -4.69%
COc1ccccc1S(=O)(=O)N(C)C[C@@H]1Oc2cc(C#CCC3CCCC3)ccc2S(=O)(=O)N([C@H](C)CO)C[C@H]1C -16.6%
COc1cccc(S(=O)(=O)N(C)C[C@@H]2Oc3ncc(-c4cccc(C(=O)N(C)C)c4)cc3C(=O)N([C@H](C)CO)C[C@@H]2C)c1 5.93%
CC(C)CC#Cc1ccc2c(c1)O[C@H](CN(C)C(=O)CC1CC1)[C@@H](C)CN([C@@H](C)CO)S2(=O)=O -15.5%
CCCNC(=O)C[C@H]1C[C@@H]2c3cc(NC(=O)COC)ccc3O[C@@H]2[C@@H](CO)O1 3.25%
C[C@@H]1CN([C@@H](C)CO)S(=O)(=O)c2ccc(C#Cc3cccnc3)cc2O[C@@H]1CN(C)C(=O)CN(C)C 0.378%
C[C@@H]1CN([C@@H](C)CO)C(=O)c2cc(C#CC3CCCCC3)cnc2O[C@H]1CN(C)C(=O)Cc1ccccn1 -1.35%
C[C@H](CO)N1C[C@H](C)[C@H](CN(C)C(=O)Cc2ccccn2)Oc2ncc(-c3cncnc3)cc2C1=O -7.65%
C[C@@H]1CN([C@H](C)CO)C(=O)c2cc(NS(=O)(=O)c3cn(C)cn3)ccc2O[C@@H](C)CCCCO[C@@H]1CN(C)C(=O)CCC(F)(F)F -0.203%
CC(=O)N(C)C[C@@H]1Oc2ncc(-c3ccccc3F)cc2C(=O)N([C@H](C)CO)C[C@@H]1C -4.17%
COc1ccc(S(=O)(=O)N(C)C[C@H]2OCCCC[C@H](C)Oc3ccc(NC(=O)Nc4ccc(F)cc4)cc3C(=O)N([C@@H](C)CO)C[C@H]2C)cc1 -1.05%
C[C@@H]1CN([C@H](C)CO)C(=O)c2cc(C#Cc3ccncc3)cnc2O[C@H]1CN(C)Cc1ccncc1 6.93%
COc1ccc(NC(=O)Nc2ccc3c(c2)[C@@H]2C[C@H](CC(=O)N4CCCCC4)O[C@H](CO)[C@@H]2O3)cc1 4.87%
C[C@@H]1CN([C@H](C)CO)S(=O)(=O)c2ccc(C#CCN(C)C)cc2O[C@H]1CN(C)C(=O)CC1CC1 2.71%
O=C(C[C@@H]1C[C@@H]2c3cc(NC(=O)C4CCOCC4)ccc3O[C@@H]2[C@@H](CO)O1)NC1CCCCC1 0.0335%
CNC[C@@H]1OCCCC[C@H](C)Oc2ccc(NS(=O)(=O)c3ccc(F)cc3)cc2C(=O)N([C@@H](C)CO)C[C@@H]1C -5.42%
CN(C)C(=O)C[C@H]1C[C@H]2c3cc(NC(=O)Nc4ccccc4F)ccc3O[C@H]2[C@@H](CO)O1 2.09%
CCCNC(=O)C[C@H]1C[C@@H]2c3cc(NC(=O)c4ccc5c(c4)OCO5)ccc3O[C@@H]2[C@@H](CO)O1 7.66%
C[C@H](CO)N1C[C@H](C)[C@@H](CN(C)C(=O)Nc2ccc3c(c2)OCO3)Oc2ccc(NS(=O)(=O)c3ccc(Cl)cc3)cc2CC1=O 1.14%
C[C@@H]1CN([C@@H](C)CO)S(=O)(=O)c2ccc(C#CCN(C)C)cc2O[C@@H]1CN(C)S(=O)(=O)c1cccc(F)c1 -0.392%
CCC(=O)N(C)C[C@@H]1Oc2ncc(C#CCc3ccccc3)cc2C(=O)N([C@H](C)CO)C[C@H]1C -13.4%
C[C@@H]1CCCCO[C@H](CN(C)Cc2ccc(Cl)c(Cl)c2)[C@@H](C)CN([C@@H](C)CO)C(=O)c2cc(NC(=O)Nc3ccccc3)ccc2O1 -6.5%
C/C=C/c1ccc2c(c1)O[C@H](CN(C)C(C)=O)[C@H](C)CN([C@H](C)CO)S2(=O)=O 8.37%
COCC#Cc1ccc2c(c1)O[C@H](CN(C)C(=O)CC1CC1)[C@@H](C)CN([C@@H](C)CO)S2(=O)=O 8.01%
